# Source: the supplement of paper PMC4709259
# Structures can show the parent of a compound that is named as a salt. ± gives the standard deviation.
# System: Jurkat
# Test: cell count relative to DMSO control (fraction of control); higher = more cells (less growth inhibition)
# Conditions: 48 h
row,SMILES,cell count
1,CC[C@@]1(O)C(=O)OCc2c1cc1n(c2=O)Cc2cc3c(CN(C)C)c(O)ccc3nc2-1 [Topotecan·HCl] (concentration: 25 nM),0.199 ± 0.016
2,CCCc1nc2c(C)cc(-c3nc4ccccc4n3C)cc2n1Cc1ccc(-c2ccccc2C(=O)O)cc1 [Telmisartan] (concentration: 25 µM),0.725 ± 0.051
3,Cc1[nH]cnc1CN1CCc2c(c3ccccc3n2C)C1=O [Alosetron·HCl] (concentration: 25 µM),0.592 ± 0.12
4,Clc1ccc2c(c1)CCc1cccnc1C2=C1CCNCC1 [Desloratadine] (concentration: 25 µM),0.702 ± 0.045
5,CN1C(C(=O)Nc2ccccn2)=C(O)c2ccccc2S1(=O)=O [Piroxicam] (concentration: 25 µM),0.738 ± 0.07
6,CCOc1ccc2ccccc2c1C(=O)N[C@@H]1C(=O)N2[C@@H]1SC(C)(C)[C@@H]2C(=O)O [Nafcillin·Na] (concentration: 25 µM),0.569 ± 0.13
7,O=C1CN(/N=C/c2ccc([N+](=O)[O-])o2)C(=O)N1 [Nitrofurantoin] (concentration: 2.5 µM),0.66 ± 0.029
8,CO[C@H]1O[C@@H]2O[C@@]3(C)CC[C@H]4[C@H](C)CC[C@@H]([C@H]1C)[C@@]24OO3 [Artemether] (concentration: 25 µM),0.632 ± 0.0091
9,COc1ccc2[nH]c([S@@+]([O-])Cc3ncc(C)c(OC)c3C)nc2c1 [Esomeprazole Potassium] (concentration: 25 µM),0.868 ± 0.081
10,O=C1c2c(O)ccc(O)c2C(=O)c2c(NCCNCCO)ccc(NCCNCCO)c21 [Mitoxantrone·HCl] (concentration: 25 nM),0.2 ± 0.063
